Among all 5,500 compounds or so, about 2,000 (36%) were called active. Inconclusive results (about 18%) are left out. No stated cut-off is given here; in the data, active means normalized growth mostly below about 0.91 (no sharp cut-off); inconclusive means no clear call, values can overlap the other calls; inactive means mostly above about 0.92. Some of the results follow.
Experiment: chemical genetic growth profiling, strain panel (AID 1159580);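 further: tested at 20 µM; growth read once vehicle control cultures reached saturation at 30 °C; 1 = growth at the plate median or of vehicle wells; lower values mean less growth of the strain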
Conditions: growth OD

Measured: normalized growth

c1ccc([C@H]2CN3CCSC3=N2)cc1
inactive: S. cerevisiae deletion strains, locus YJR075W, strain HOC1, hits give low values 1.01 | S. cerevisiae deletion strains, locus YKL009W, strain mrt4, hits give low values 1.01 | S. cerevisiae deletion strains, locus YKL068W, hits give low values 1.01 | S. cerevisiae deletion strains, locus YKL085W, strain MDH1 (second series), hits give low values 0.999 | S. cerevisiae deletion strains, locus YKL085W, strain MDH1, hits give low values 0.999 | S. cerevisiae deletion strains, locus YKL160W, strain elf1, hits give low values 1.01 | S. cerevisiae deletion strains, locus YKL190W, strain CNB1, hits give low values 0.998 | S. cerevisiae deletion strains, locus YKR001C, strain vps1, hits give low values 1 | S. cerevisiae deletion strains, locus YKR026C, strain gcn3, hits give low values 1.02 | S. cerevisiae deletion strains, locus YKR091W, strain srl3, hits give low values 0.993 | S. cerevisiae deletion strains, locus YLL001W, strain dnm1, hits give low values 0.99 | S. cerevisiae deletion strains, locus YLL026W, hits give low values 1.01 | S. cerevisiae deletion strains, locus YLL041C, strain sdh2, hits give low values 1.01 | S. cerevisiae deletion strains, locus YLR027C, strain aat2, hits give low values 0.99 | S. cerevisiae deletion strains, locus YLR039C, strain RIC1, hits give low values 1.02 | S. cerevisiae deletion strains, locus YLR058C, strain SHM2, hits give low values 1.01 | S. cerevisiae deletion strains, locus YLR102C, strain apc9, hits give low values 1 | S. cerevisiae deletion strains, locus YLR113W, strain HOG1, hits give low values 1.08 | S. cerevisiae deletion strains, locus YLR221C, strain rsa3, hits give low values 0.979 | S. cerevisiae deletion strains, locus YLR258W, strain gsy2, hits give low values 1.02 | S. cerevisiae deletion strains, locus YLR262C, strain YPT6 (second series), hits give low values 0.999 | S. cerevisiae deletion strains, locus YLR262C, strain YPT6, hits give low values 0.992 | S. cerevisiae deletion strains, locus YLR268W, strain sec22, hits give low values 0.993 | S. cerevisiae deletion strains, locus YLR320W, strain mms22, hits give low values 0.988 | S. cerevisiae deletion strains, locus YLR330W, strain CHS5, hits give low values 1.01 | S. cerevisiae deletion strains, locus YLR342W, strain FKS1 (second series), hits give low values 1.02 | S. cerevisiae deletion strains, locus YLR342W, strain FKS1, hits give low values 1.01 | S. cerevisiae deletion strains, locus YLR357W, strain rsc2, hits give low values 1.03 | S. cerevisiae deletion strains, locus YLR370C, strain arc18, hits give low values 0.999 | S. cerevisiae deletion strains, locus YLR371W, strain rom2, hits give low values 1.01 | S. cerevisiae deletion strains, locus YLR384C, strain iki3, hits give low values 1.01 | S. cerevisiae deletion strains, locus YLR418C, strain cdc73, hits give low values 0.984 | S. cerevisiae deletion strains, locus YML016C, strain PPZ1, hits give low values 1 | S. cerevisiae deletion strains, locus YML032C, strain rad52, hits give low values 1.02 | S. cerevisiae deletion strains, locus YML120C, strain ndi1, hits give low values 0.988 | S. cerevisiae deletion strains, locus YML124C, strain tub3, hits give low values 1 | S. cerevisiae deletion strains, locus YMR058W, strain fet3, hits give low values 1 | S. cerevisiae deletion strains, locus YMR078C, strain ctf18, hits give low values 0.996 | S. cerevisiae deletion strains, locus YMR125W, strain sto1, hits give low values 1.01 | S. cerevisiae deletion strains, locus YMR129W, hits give low values 0.996 | S. cerevisiae deletion strains, locus YMR205C, strain PFK2, hits give low values 1.02 | S. cerevisiae deletion strains, locus YMR223W, strain ubp8, hits give low values 1.01 | S. cerevisiae deletion strains, locus YMR231W, strain pep5, hits give low values 1 | S. cerevisiae deletion strains, locus YMR263W, strain SAP30, hits give low values 1 | S. cerevisiae deletion strains, locus YMR307W, strain GAS1, hits give low values 1.03 | S. cerevisiae deletion strains, locus YNL067W, strain RPL9B, hits give low values 1 | S. cerevisiae deletion strains, locus YNL071W, strain lat1, hits give low values 1.04 | S. cerevisiae deletion strains, locus YNL128W, strain TEP1, hits give low values 1.01 | S. cerevisiae deletion strains, locus YNL153C, strain GIM3, hits give low values 0.988 | S. cerevisiae deletion strains, locus YNL183C, strain NPR1, hits give low values 0.983 | S. cerevisiae deletion strains, locus YNL209W, strain ssb2, hits give low values 0.984 | S. cerevisiae deletion strains, locus YNL233W, strain BNI4, hits give low values 1.01 | S. cerevisiae deletion strains, locus YNL248C, strain rpa49, hits give low values 1 | S. cerevisiae deletion strains, locus YNL250W, strain rad50, hits give low values 1.01 | S. cerevisiae deletion strains, locus YNL271C, strain bni1, hits give low values 1.01 | S. cerevisiae deletion strains, locus YNL298W, strain CLA4, hits give low values 1 | S. cerevisiae deletion strains, locus YNL307C, strain MCK1, hits give low values 1.02 | S. cerevisiae deletion strains, locus YNL322C, strain KRE1 (second series), hits give low values 0.979 | S. cerevisiae deletion strains, locus YNL322C, strain KRE1, hits give low values 1 | S. cerevisiae deletion strains, locus YNR049C, strain mso1, hits give low values 0.994 | S. cerevisiae deletion strains, locus YNR052C, strain pop2, hits give low values 1.01 | S. cerevisiae deletion strains, locus YOL006C, strain TOP1, hits give low values 1.02 | S. cerevisiae deletion strains, locus YOL012C, strain htz1 1.06 | S. cerevisiae deletion strains, locus YOL147C, strain pex11, hits give low values 1 | S. cerevisiae deletion strains, locus YOR001W, strain rrp6, hits give low values 0.961 | S. cerevisiae deletion strains, locus YOR061W, strain CKA2, hits give low values 1 | S. cerevisiae deletion strains, locus YOR069W, strain VPS5, hits give low values 0.995 | S. cerevisiae deletion strains, locus YOR070C, strain gyp1, hits give low values 1.01 | S. cerevisiae deletion strains, locus YOR080W, strain dia2, hits give low values 0.994 | S. cerevisiae deletion strains, locus YOR083W, strain WHI5, hits give low values 0.995 | S. cerevisiae deletion strains, locus YOR106W, strain vam3, hits give low values 1.02 | S. cerevisiae deletion strains, locus YOR136W, strain idh2, hits give low values 0.997 | S. cerevisiae deletion strains, locus YOR144C, strain elg1, hits give low values 1 | S. cerevisiae deletion strains, locus YOR184W, strain ser1, hits give low values 1.02 | S. cerevisiae deletion strains, locus YOR231W, strain MKK1, hits give low values 1.05 | S. cerevisiae deletion strains, locus YOR265W, strain rbl2, hits give low values 1 | S. cerevisiae deletion strains, locus YOR270C, strain vph1, hits give low values 1.02 | S. cerevisiae deletion strains, locus YOR290C, strain snf2, hits give low values 1.01 | S. cerevisiae deletion strains, locus YOR316C, strain cot1, hits give low values 1.01 | S. cerevisiae deletion strains, locus YPL051W, strain arl3, hits give low values 1.01 | S. cerevisiae deletion strains, locus YPL055C, strain LGE1, hits give low values 0.98 | S. cerevisiae deletion strains, locus YPL078C, strain atp4, hits give low values 1.02 | S. cerevisiae deletion strains, locus YPL106C, strain sse1, hits give low values 0.999 | S. cerevisiae deletion strains, locus YPL240C, strain hsp82, hits give low values 1 | S. cerevisiae deletion strains, locus YPL241C, strain CIN2, hits give low values 1.01 | S. cerevisiae deletion strains, locus YPL256C, strain CLN2, hits give low values 1.04 | S. cerevisiae deletion strains, locus YPR119W, strain clb2, hits give low values 1 | S. cerevisiae deletion strains, locus YPR141C, strain kar3, hits give low values 0.999 | S. cerevisiae deletion strains, locus YPR163C, strain tif3, hits give low values 1 | S. cerevisiae deletion strains, locus YPR167C, strain met16, hits give low values 0.998 | S. cerevisiae deletion strains, strain wtn01, hits give low values 0.997 | S. cerevisiae strains, strain wild type, hits give low values 1

— PubChem BioAssay AID1159580 (chemical genetic matrix, 2015)
